# D2 ag-1: HTS Assay for Allosteric Agonists of the Human D2 Dopamine Receptor: Primary Screen for Agonists; 340,000 compounds, 0.53% hits; HEK293 T-REx D2 cells, calcium flux agonist mode; D(2) dopamine receptor (Homo sapiens), P14416; activation, % at 2 µM;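 active means activation over 3 SD above normal in the single-dose calcium agonist read, cut at about 30% in these data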; further: 0% is about no effect
# Target sequence (P14416 whole entry, looked up): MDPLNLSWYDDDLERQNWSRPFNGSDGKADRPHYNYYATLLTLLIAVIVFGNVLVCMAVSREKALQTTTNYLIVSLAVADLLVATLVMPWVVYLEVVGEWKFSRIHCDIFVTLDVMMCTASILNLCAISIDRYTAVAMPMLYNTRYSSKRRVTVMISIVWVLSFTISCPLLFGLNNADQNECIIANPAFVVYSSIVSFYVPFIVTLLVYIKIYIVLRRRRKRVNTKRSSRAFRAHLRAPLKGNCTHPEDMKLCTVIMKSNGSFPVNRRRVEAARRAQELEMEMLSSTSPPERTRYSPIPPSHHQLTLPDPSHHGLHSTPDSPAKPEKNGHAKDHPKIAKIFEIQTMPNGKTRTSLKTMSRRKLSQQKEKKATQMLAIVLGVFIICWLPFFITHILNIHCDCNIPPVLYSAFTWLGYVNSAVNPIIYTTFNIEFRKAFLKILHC
#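 Agonism is scored from calcium flux in a force-coupled, inducible HEK293 cell line expressing D2, read kinetically for 180 s after compound addition against dopamine controls.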
# D2 PAM-1: HTS Assay for Positive Allosteric Modulators of the Human D2 Dopamine Receptor: Primary Screen for Potentiators; D(2) dopamine receptor (Homo sapiens), P14416; 340,000 compounds, 0.34% hits; HEK293 T-REx D2, calcium flux, EC20 dopamine potentiation; potentiation, % at 10 µM;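 active means potentiation over 3 SD above the plate norm, cut at about 30% in these data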; further: 0% is about no effect
#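 Potentiation of an EC20 dopamine calcium response is measured in a force-coupled, tetracycline-inducible Hek293 Trex D2 line. Compound-only kinetic reads over 180 s flag agonists before dopamine addition.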
# D2 antagonist: HTS Assay for Allosteric Antagonists of the Human D2 Dopamine Receptor: Primary Screen for Antagonists | D(2) dopamine receptor (Homo sapiens), P14416 | HEK293 TREx D2 cells, calcium flux, dopamine EC80 | 340,000 compounds, 2% hits | inhibition, % at 10 µM; in the data active means inhibition above about 30%; inactive means below that, where a call was filed; further: 0% is about no effect
#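 Calcium flux kinetic readout in an inducible HEK293 TREx D2 line plated overnight at 30 C. After 180 s compound exposure, an EC80 dopamine challenge follows with another 180 s kinetic read to detect antagonism.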
# D2 PAM-2: Beta-Arrestin HTS for Positive Allosteric Modulators of the Human D2 Dopamine Receptor: Potentiators. potentiation, % (test concentration not listed). 360,000 compounds, 0.23% hits. AID 624464, 2012. DiscoveRx D2 beta-arrestin cells, luminescence, 90 min; 100% = 57 uM dopamine signal. D(2) dopamine receptor (Homo sapiens), P14416; in the data active means potentiation above about 50%; inconclusive means mostly about 30% to 49%
#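 D2 cells co-treated with compound plus 50 nM dopamine (EC20) for 90 min at 37 deg C to detect potentiation. Beta-arrestin recruitment was read as enzyme-fragment luminescence after 1 h at ambient temperature. Full response was set by 57 uM dopamine.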
# D2 ag-2: Beta-Arrestin HTS for Positive Allosteric Modulators of the Human D2 Dopamine Receptor: Agonists; D(2) dopamine receptor (Homo sapiens), P14416; DiscoveRx PathHunter D2 beta-arrestin, luminescence, 90 min; 100% = 57 uM dopamine signal; activation, % (concentration not given with the values); 360,000 compounds, 0.084% hits; AID 624465, 2012; in the data active means activation above about 40%; inconclusive means between about 15% and that limit
#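 Agonist mode: compounds alone added to overnight-plated D2 PathHunter cells for 90 min at 37 C, with 57 uM final dopamine (EC100) defining full response. Beta-arrestin recruitment detected by chemiluminescent reagent, read after 1 h at ambient temperature.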
# D3 arrestin ag: qHTS of D3 Dopamine Receptor Agonist: D3 Dopamine Receptor B-arrestin Agonist Confirmatory Assay; shares compounds with D2 ag-1; DiscoveRx D3 beta-arrestin cells, luminescence, 90 min; Potency, µM (top dose mostly 76.9 µM), without a hit: at the top dose activation, most hits filed as activators; 2,300 compounds, 4% hits;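 further: potency means the concentration at half of the fitted maximal effect; 100% = dopamine control response; nearly all actives have a fitted effect of over 70% in size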
# D2 ag-3: qHTS of D3 Dopamine Receptor Agonist: D2 Dopamine Receptor B-arrestin Agonist Counterscreen. shares compounds with D2 ag-1. DiscoveRx PathHunter D2 beta-arrestin, luminescence, 90 min; response scale: percent relative to full dopamine signal. Potency, µM (titrated, usually from 76.9 µM), inactives show top-dose activation, hits mostly activators. 2,300 compounds, 5.9% hits; further: potency means the concentration at half of the fitted maximal effect; % of control where 0% means no effect; nearly all actives have a fitted effect of over 70% in size
# Starred values were filed as active, the others as inactive; u = inconclusive; x = no result shown; ! = not confirmed by another sample. A selection: hits, their analogues and other compounds. The true share with any hit is near 2.4%. Unless noted, the call rests on the fitted dose curve; in most records, active means well fitted activation curve with a large enough effect; inconclusive means small, poorly fitted or top-dose-only effect; inactive means flat fitted curve, though single readings scatter.
SMILES,D2 ag-1,D2 PAM-1,D2 antagonist,D2 PAM-2,D2 ag-2,D3 arrestin ag,D2 ag-3
CCc1ccc(NC(=O)Cn2c(=O)n(-c3ccc(OC)cc3)c(=O)c3ccc(C(=O)NCc4ccc(C)cc4)cc32)cc1,-1,10,x,x,x,x,x
CC(C)CC(=O)Nc1cc(-c2ccccc2F)nn1-c1ccccc1,-1,x,x,x,x,x,x
Cc1cccc(CCN=c2c([N+](=O)[O-])nn(-c3ccccc3)n2O)c1,0,-1,-9,6,14,x,x
COc1ccc(CN2CCN(c3ccccn3)CC2)c(OC)c1,84*,-22,83*,3,u,22%,u
CC(C)(C)C1CCC(OCC(O)CN2CCN(c3ccccn3)CC2)CC1 (stereo not given),62*,-32,63*,20,u,0.63µM*,20µM*
COc1ccccc1N1CCN(CC(=O)Nc2ccc(CN3CCCCC3)cc2)CC1,31*,-24,39*,-9,12,-7%,13%
Cc1cc(C)cc(-n2ccnc2SCC(=O)Nc2ccccc2F)c1,-2,-5,x,x,x,x,x
O=C(CC1SC(=NCC2CCCO2)NC1=O)Nc1cc([N+](=O)[O-])ccc1Cl (stereo not given),2,-14,0,-15,0,x,x
CCCCCCc1cc2cc(S(=O)(=O)c3ccc(F)c(Cl)c3)c(=O)oc2cc1O,34*,-7,8,13,7,28µM*,u
CCCCNc1nc(Oc2ccc(OCC(N)=O)nn2)nc(N2CCOCC2)n1,-1,0,x,x,x,x,x
Cc1ccc(N2C(=O)CSC23C(=O)N(CC(=O)NCc2ccccc2)c2ccccc23)cc1 (stereo not given),0,-9,x,x,x,x,x
Cc1c(C(=O)NC2CCC(C)CC2)oc2ccccc12 (stereo not given),43*,-24,19,3,9,-5%,10%
O=c1cc(-c2ccc(F)cc2)nc(SCc2nc(-c3cccc(C(F)(F)F)c3)no2)[nH]1,0,11,x,x,x,x,x
CC(=O)N/C(=C/C(C)C)c1ccccc1,0,-7,1,-2,-1,-2%,-4%
Cc1cc(NC(=O)NC(=O)c2cccc(OC(F)(F)C(F)F)c2)n[nH]1,1,-5,-2,-7,-5,x,x
OC(CSc1ccccc1Cl)CN1CCN(c2ccccc2F)CC1 (stereo not given),63*,-17,74*,20,u,45µM*,u
COCCCn1c(SCC(=O)NC2CCS(=O)(=O)C2)nnc1-c1ccc(Cl)cc1 (stereo not given),0,4,-6,-1,-4,-3%,-2%
COc1ccc(-c2c(-c3cc(OC)cc(OC)c3)n(C)c3ccc(-c4cccc5[nH]ccc45)cc23)cc1,0,16,2,-1,-2,0%,3%
CCOc1ccccc1Nc1nc(-c2ccc(C)cc2)c(CC(=O)O)s1,0,5,x,x,x,x,x
CN1CCN(c2nc3c(c(=O)n(C)c(=O)n3C)n2Cc2ccc(Cl)cc2)CC1,0,-6,-6,-5,-1,x,x
CCOC(=O)C1CCN(CC(=O)N2CCc3ccccc32)CC1,x,x,x,-17,-1,x,x
O=C(CCN1CCN(c2ccccc2)CC1)NNC(=O)c1cccc2ccccc12,74*,-16,85*,-18,u,u,18%
COc1ccc(-c2cc(=O)oc3cc(OCC(=O)NCCCn4ccnc4)ccc23)cc1,-1,-2,-4,-19,2,x,x
COc1ccc(S(=O)(=O)n2nc(-c3ccco3)nc2NCc2ccc(OC)c(OC)c2)cc1,3,19,x,x,x,x,x
Cc1cc(C)cc(-n2ccn(Cc3ccc(F)cc3)c(=O)c2=O)c1,1,5,x,x,x,x,x
SMILES,D2 ag-1,D2 PAM-1,D2 antagonist,D2 PAM-2,D2 ag-2,D3 arrestin ag,D2 ag-3
O=C(CCOc1ccccc1)N(Cc1cccnc1)c1nc2c(Cl)cccc2s1,2,-5,x,x,x,x,x
O=C1CCC(C(=O)N2CCN(c3ccccc3)CC2)CN1CC1CCCCC1 (stereo not given),62*,-24,19,-14,6,14%,u
Cc1nc(N2CCCC2)c2c(C(=O)Nc3ccc(Br)cc3F)c(C)oc2n1,0,6,x,x,x,x,x
CCOc1ccc(C(C)NC(=S)NC2CCCCC2)cc1 (stereo not given),x,x,x,14,1,x,x
c1ccc(CN2CCN(Cc3cn4cccnc4n3)CC2)cc1,1,-10,9,-10,3,x,x
CCOC(=O)c1ccc(NC(=S)N(CCCN2CCCC2)Cc2cccs2)cc1,4,-16,9,-25,-5,x,x
Clc1ccc(CCNc2nc3cc(Cl)c(Cl)cc3n3cnnc23)cc1,-1,3,x,x,x,x,x
CC(C)n1c2ccccc2c2nc3ccccc3nc21,-1,40*,-10,-19,-6,x,x
Cc1ccc(NS(=O)(=O)c2cccc(C(=O)NC3CCN(Cc4ccccc4)CC3)c2)c(C)c1,x,x,x,-3,0,x,x
Cc1ccccc1OCC(=O)Nc1ccc(OCc2cc(=O)n3ccsc3n2)cc1,0,8,x,x,x,x,x
CC1=C(C(=O)OC2CCCCCC2)C(c2cccc(Cl)c2)CC(=O)N1 (stereo not given),0,-1,x,x,x,x,x
CN=c1scc(-c2ccco2)n1/N=C/c1ccc(O)c(O)c1,36*,-9,28,27,49*,u,35µM*
CC(Nc1c[nH]c(=O)[nH]c1=O)c1ccccc1 (stereo not given),1,4,69*,-6,0,0%,0%
O=C(/C=C/c1ccco1)N1CCCC(c2ccccc2)C1 (stereo not given),57*,-13,56*,3,0,12%,9%
O=C(c1cccc(Cl)c1)N1CCN(Cc2ccncc2)CC1,1,4,-19,-11,-4,x,x
Cc1ccc(-n2c(SCC(N)=O)nc3c([nH]c4ccccc43)c2=O)cc1,0,32*!,-3,-8,-5,x,x

# From PubChem BioAssay
